PubChem BioAssay
The source made the active and inactive calls.

What was measured:
[1] = small molecules captured by biotinylated probe aFSTL3 – biochemical, small-molecule microarray, fluorescence 635/667, stem cell growth factor project, primary screen (AID 1064); details: higher = more signal;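 further: measures binding of the biotinylated anti-FSTL3 antibody to printed compounds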
[2] = binders from COS7 lysate, DM2A8 probe, primary screen, torsin A project, cell lysate, small-molecule microarray, fluorescence 635/667 (AID 1065); details: higher = more signal, COS7 lysate expressing mutant human TOR1A
[3] = small molecules captured by biotinylated probe aFGF2 – biochemical, small-molecule microarray, fluorescence 635/667, stem cell growth factor project, primary screen (AID 1067); details: higher = more signal;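 further: measures binding of biotinylated aFGF2 protein to printed compounds on slides; z-score merges feature fluorescence and signal-to-noise across triplicate slides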
[4] = small molecules captured by biotinylated probe aFGF10 – biochemical, small-molecule microarray, fluorescence 635/667, stem cell growth factor project, primary screen (AID 1071); details: higher = more signal;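 further: score merges 667 nm spot intensity and signal to noise from triplicate slides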
[5] = biological target: Neurogenic locus notch homolog protein 2 (Homo sapiens) (UniProt Q04721); assay: small molecules binding Notch2 protein – biochemical, small-molecule microarray, 635 nm fluorescence, stem cell growth factors, primary screen (AID 1073); details: higher = more signal
[6] = biological target: Pro-neuregulin-1, membrane-bound isoform (Homo sapiens) (UniProt Q02297); assay: small molecules binding neuregulin-1 protein – biochemical, small-molecule microarray, fluorescence 635/667, psychiatric disease protein project, primary screen (AID 1075); details: NRG1 binding, 635 nm fluorescence, higher = more signal;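 further: score combines 667 nm spot fluorescence with signal to noise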
[7] = tested on: Neuregulin-1 EGF-like domain; assay: small molecules binding NRG1 EGF domain – biochemical, small-molecule microarray, 635 nm fluorescence, primary screen (AID 1081); details: higher = more signal;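 further: binding of the protein to compounds printed on small-molecule microarray slides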
[8] = FRG1 expression reporter modulators in myotubes – cell-based, C2C12 myotubes, firefly/Renilla luciferase, luminescence, FRG1 inhibition for FSHD, primary screen (AID 1084); details: FRG1 promoter luciferase, higher = more signal, called active from +8 up or from −8 down
[9] = small molecules captured by biotinylated probe aFST – biochemical, small-molecule microarray, fluorescence 635/667, stem cell growth factor project, primary screen (AID 1086); details: higher = more signal;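 further: score merges 667 nm fluorescence with signal-to-noise of each printed compound spot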
[10] = binders of probe aHhip on microarray, primary screen, stem cell growth factor project, biochemical, small-molecule microarray, fluorescence 635/667 (AID 1087); details: higher = more signal;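 further: score merges spot fluorescence at 667nm with spot signal to noise ratio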
[11] = tested on: PRMT1 (protein arginine N-methyltransferase 1); assay: small molecules binding arginine methyltransferase PRMT1 – biochemical, small-molecule microarray, 635 nm fluorescence, primary screen (AID 1088); details: higher = more signal;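 further: binding of Prmt1 protein to compounds spotted on small-molecule microarray slides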
[12] = growth effects on S. cerevisiae YJM789 – YJM789 clinical isolate, OD600, 24 h, basal, primary screen (AID 1089); details: higher = more signal, called active from +8 up or from −8 down;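 further: growth of clinical yeast isolate S. cerevisiae YJM 789 seeded 1000 cells per well; test concentration not given here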
[13] = S. pombe growth modifiers, basal conditions – strain 972, OD600, 24 h, no modulator, primary screen (AID 1090);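 further: basal condition with compound alone and no growth modifier present; test concentration not given here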; details: S. pombe 972 growth, higher = more signal, called active from +8 up or from −8 down
[14] = budding yeast growth modifiers under rapamycin – strain BY4716, OD600, 96 h, primary screen (AID 1091); further: test concentration not given here; details: S. cerevisiae BY4716 + rapamycin, higher = more signal, called active from +8 up or from −8 down
[15] = biological target: Torsin-1A-interacting protein 2 (Homo sapiens) (UniProt Q8NFQ8); assay: small molecules binding lysate-expressed LULL1 – cell lysate, human LULL1 lysate, 635/667 nm fluorescence, primary screen (AID 1092); details: small-molecule microarray, hLULL1 lysate binding, 635 nm fluorescence; higher = more signal;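 further: probe is lysate of COS7 cells overexpressing human LULL1; score merges per-feature 667 nm fluorescence with signal-to-noise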
[16] = optical density change of DRC41 E. coli – strain DRC41, OD650, 24 h, E. coli filamentation project, primary screen (AID 1093);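 further: MC1000 strain lacking acrAB efflux and sulA so SOS filamentation is blocked; test concentration not given here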; details: E. coli DRC41 growth, higher = more signal, called active from +8 up or from −8 down
[17] = probe aLefty2 binding to arrayed compounds – biochemical, biotinylated probe, 635/667 nm fluorescence, primary screen (AID 1094); details: small-molecule microarray, higher = more signal;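 further: score merges spot fluorescence near 667 nm with spot signal-to-noise ratio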
[18] = tested on: Noggin (protein binding on small-molecule microarray); assay: small molecules binding Noggin protein – biochemical, 635/667 nm fluorescence, primary screen (AID 1095); details: 635 nm fluorescence, higher = more signal;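 further: score merges 667 nm feature fluorescence with signal to noise over triplicate slides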
[19] = biological target: Neurogenic locus notch homolog protein 3 (Homo sapiens) (UniProt Q9UM47); assay: small molecules binding NOTCH3 protein – biochemical, 635/667 nm fluorescence, primary screen (AID 1096); details: small-molecule microarray, 635 nm fluorescence, higher = more signal
[20] = probe aEGFR binding to arrayed compounds – biochemical, biotinylated probe, 635/667 nm fluorescence, primary screen (AID 1097); details: small-molecule microarray, higher = more signal;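 further: probe is a biotinylated anti-EGFR antibody binding compounds printed on slides; score combines fluorescence near 667 nm and signal to noise of each spot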

Chain of Neurogenic locus notch homolog protein 2 (Homo sapiens) (Q04721 whole entry, looked up, canonical isoform): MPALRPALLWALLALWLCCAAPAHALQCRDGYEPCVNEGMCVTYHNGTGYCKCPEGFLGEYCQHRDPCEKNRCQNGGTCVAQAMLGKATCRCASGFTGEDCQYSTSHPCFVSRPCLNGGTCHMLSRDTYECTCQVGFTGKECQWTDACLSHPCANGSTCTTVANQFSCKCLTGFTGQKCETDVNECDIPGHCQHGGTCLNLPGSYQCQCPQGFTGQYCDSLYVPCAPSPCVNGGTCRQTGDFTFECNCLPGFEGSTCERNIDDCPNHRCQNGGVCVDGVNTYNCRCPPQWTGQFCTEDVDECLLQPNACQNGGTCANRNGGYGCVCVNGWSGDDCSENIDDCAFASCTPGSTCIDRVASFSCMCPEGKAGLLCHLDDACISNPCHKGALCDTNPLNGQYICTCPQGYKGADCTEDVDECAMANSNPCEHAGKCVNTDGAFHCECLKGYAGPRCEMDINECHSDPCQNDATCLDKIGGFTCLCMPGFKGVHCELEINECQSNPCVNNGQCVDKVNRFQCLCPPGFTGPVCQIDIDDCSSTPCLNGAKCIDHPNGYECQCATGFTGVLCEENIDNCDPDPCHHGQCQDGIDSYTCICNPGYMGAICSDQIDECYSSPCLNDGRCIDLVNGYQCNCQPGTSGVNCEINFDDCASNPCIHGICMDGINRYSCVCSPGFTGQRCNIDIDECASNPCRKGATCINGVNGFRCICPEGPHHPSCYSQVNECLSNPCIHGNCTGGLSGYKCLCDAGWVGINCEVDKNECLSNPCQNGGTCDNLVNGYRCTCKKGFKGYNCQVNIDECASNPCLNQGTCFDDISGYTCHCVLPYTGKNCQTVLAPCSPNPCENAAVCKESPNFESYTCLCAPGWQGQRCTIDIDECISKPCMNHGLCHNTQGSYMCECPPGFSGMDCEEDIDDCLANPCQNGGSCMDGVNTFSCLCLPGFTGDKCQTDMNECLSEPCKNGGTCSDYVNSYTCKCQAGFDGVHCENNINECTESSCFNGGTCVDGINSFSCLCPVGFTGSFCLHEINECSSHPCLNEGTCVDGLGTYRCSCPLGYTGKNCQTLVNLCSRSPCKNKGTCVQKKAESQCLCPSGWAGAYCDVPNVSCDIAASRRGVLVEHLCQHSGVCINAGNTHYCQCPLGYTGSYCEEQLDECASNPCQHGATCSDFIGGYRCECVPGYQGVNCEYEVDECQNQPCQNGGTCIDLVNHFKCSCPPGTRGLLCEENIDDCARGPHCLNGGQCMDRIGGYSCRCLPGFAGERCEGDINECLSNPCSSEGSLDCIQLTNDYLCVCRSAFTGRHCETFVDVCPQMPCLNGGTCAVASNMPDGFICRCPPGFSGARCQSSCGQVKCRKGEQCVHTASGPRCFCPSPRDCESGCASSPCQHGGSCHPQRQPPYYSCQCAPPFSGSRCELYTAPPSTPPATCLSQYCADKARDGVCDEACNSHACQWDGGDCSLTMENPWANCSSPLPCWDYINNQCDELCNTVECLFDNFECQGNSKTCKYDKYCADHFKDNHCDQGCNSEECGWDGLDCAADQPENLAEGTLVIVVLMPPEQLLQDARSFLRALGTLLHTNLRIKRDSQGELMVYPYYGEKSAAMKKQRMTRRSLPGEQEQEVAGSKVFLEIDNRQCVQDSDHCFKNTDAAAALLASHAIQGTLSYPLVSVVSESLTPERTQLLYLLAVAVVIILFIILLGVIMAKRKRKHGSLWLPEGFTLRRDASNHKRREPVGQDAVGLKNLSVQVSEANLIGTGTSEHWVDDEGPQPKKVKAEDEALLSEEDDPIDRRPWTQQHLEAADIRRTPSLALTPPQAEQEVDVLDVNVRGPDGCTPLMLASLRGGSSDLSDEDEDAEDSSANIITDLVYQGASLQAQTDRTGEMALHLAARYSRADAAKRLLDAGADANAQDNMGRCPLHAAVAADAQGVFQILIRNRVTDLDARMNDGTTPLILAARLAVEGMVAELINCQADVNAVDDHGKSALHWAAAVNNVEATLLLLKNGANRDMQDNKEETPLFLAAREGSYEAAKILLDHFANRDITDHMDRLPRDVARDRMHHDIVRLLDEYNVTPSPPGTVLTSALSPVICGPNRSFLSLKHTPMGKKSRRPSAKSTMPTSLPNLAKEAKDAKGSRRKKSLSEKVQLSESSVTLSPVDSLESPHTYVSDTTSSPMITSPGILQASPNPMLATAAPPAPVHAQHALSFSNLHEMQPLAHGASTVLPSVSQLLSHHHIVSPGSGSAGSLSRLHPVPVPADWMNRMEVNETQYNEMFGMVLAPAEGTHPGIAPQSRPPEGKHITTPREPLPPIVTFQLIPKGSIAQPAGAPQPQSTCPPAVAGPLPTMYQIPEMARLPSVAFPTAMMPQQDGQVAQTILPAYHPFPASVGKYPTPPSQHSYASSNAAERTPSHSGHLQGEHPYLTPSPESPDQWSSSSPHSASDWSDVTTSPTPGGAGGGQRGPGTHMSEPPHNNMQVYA
Chain of Torsin-1A-interacting protein 2 (Homo sapiens) (Q8NFQ8 whole entry, looked up): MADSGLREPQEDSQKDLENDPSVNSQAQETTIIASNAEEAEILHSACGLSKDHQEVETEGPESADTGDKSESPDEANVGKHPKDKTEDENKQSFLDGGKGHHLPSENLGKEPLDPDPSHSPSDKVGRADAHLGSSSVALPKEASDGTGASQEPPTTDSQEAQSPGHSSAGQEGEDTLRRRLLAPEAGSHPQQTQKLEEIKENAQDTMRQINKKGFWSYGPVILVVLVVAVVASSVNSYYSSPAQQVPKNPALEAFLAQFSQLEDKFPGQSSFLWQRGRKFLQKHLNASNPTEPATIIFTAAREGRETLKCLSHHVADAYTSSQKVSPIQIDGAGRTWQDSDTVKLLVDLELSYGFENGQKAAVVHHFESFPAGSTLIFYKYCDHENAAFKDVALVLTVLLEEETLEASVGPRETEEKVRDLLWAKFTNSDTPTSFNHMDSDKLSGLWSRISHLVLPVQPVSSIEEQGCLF
Chain of Pro-neuregulin-1, membrane-bound isoform (Homo sapiens) (Q02297 whole entry, looked up, the tested form may be a part, canonical isoform): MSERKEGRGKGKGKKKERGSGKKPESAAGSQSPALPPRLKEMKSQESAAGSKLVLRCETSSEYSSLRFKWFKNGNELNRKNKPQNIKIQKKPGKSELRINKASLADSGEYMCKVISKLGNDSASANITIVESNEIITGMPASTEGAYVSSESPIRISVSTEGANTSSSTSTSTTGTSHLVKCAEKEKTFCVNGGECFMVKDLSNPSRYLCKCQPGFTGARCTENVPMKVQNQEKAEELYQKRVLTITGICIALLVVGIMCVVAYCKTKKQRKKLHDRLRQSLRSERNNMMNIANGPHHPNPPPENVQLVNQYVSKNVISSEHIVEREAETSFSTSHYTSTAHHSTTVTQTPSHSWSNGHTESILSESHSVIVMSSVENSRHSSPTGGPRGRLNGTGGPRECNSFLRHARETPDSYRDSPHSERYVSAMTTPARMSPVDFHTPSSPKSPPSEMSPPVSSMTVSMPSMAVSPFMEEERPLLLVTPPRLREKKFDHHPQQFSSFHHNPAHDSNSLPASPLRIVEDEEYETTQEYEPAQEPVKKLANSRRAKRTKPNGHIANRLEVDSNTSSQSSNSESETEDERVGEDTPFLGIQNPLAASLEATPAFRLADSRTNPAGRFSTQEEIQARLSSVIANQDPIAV

Row | SMILES | composite z-score [1] | composite z-score [2] | composite z-score [3] | composite z-score [4] | composite z-score [5] | composite z-score [6] | composite z-score [7] | z-score [8] | composite z-score [9] | composite z-score [10] | composite z-score [11] | z-score [12] | z-score [13] | z-score [14] | composite z-score [15] | z-score [16] | composite z-score [17] | composite z-score [18] | composite z-score [19] | composite z-score [20]
1 | C=CC[C@@]1(C(=O)N(C)C)N=C(c2ccc(OCCCO)cc2)O[C@@H]1c1ccccc1CN=[N+]=[N-] | 0.151 | 0.448 | -0.0004 | 1.01 | 1.61 | 1.68 | 1.17 | -2.64 (inactive) | 1.18 | 0.0373 | 1.55 | -0.127 (inactive) | -0.0815 (inactive) | -0.64 (inactive) | 3.33 | 1.42 (inactive) | 0.264 | 1.77 | 1.07 | 0.538
2 | OCCCC1=CC(c2ccc(CN3CCCC3)cc2)N(Cc2cccc(OC(F)(F)F)c2)CC1 (stereo not given) | 0.373 | 0.134 | -0.0853 | 0.0263 | -0.546 | 0.0603 | 0.0735 | 0.372 (inactive) | -0.176 | -0.236 | -0.688 | -2.01 (inactive) | -14.9 (active) | -2.62 (inactive) | 0.203 | -0.987 (inactive) | 0.0029 | 0.123 | -0.752 | -0.181
3 | CC1CC/C=C\[C@H]2OC34C=CCN(C(C)(C)C)C(=O)[C@H]3N(CCCO)C(=O)[C@@H]4C2C(=O)O1 (stereo not given in full) | 0.142 | -0.0052 | -0.0063 | 0.716 | -0.858 | 0.647 | 1.28 | -0.281 (inactive) | 0.182 | -0.169 | -0.672 | 0.884 (inactive) | 0.743 (inactive) | 1.14 (inactive) | 1.86 | 0.545 (inactive) | -0.214 | -0.556 | -0.281 | -0.249
4 | CC1CC/C=C\[C@H]2OC34C=CCN(Cc5ccccc5)C(=O)[C@H]3N(CCCCCCO)C(=O)[C@@H]4C2C(=O)O1 (stereo not given in full) | 0.261 | 0.96 | -0.116 | -0.994 | -0.763 | 1.91 | 1.19 | -0.1 (inactive) | -0.696 | -0.226 | 0.661 | -0.617 (inactive) | -0.623 (inactive) | -0.482 (inactive) | 2.31 | 0.246 (inactive) | -0.163 | -1.78 | -0.397 | -0.0773
5 | O=C(NCc1ccccc1)[C@@H]1c2ccccc2C(=O)N(Cc2cc(C(F)(F)F)cc(C(F)(F)F)c2)[C@H]1c1ccc(CO)cc1 | -0.501 | 1.62 | -0.118 | 0.409 | 0.685 | 0.71 | 1.27 | -0.354 (inactive) | 0.423 | 0.0505 | 1.53 | 0.744 (inactive) | -0.077 (inactive) | 0.296 (inactive) | 2.55 | -1 (inactive) | -0.0512 | 1.37 | 1.12 | 0.0453
